Only some compounds are listed: those with a hit (about 2.2% of all), similar ones and a draw of the others.
EBV LMP1 NFkB: EBV LMP1-driven NF-kappaB luciferase reporter inhibitors, primary screen, cell-based, luminescence, single point | LMP1-induced NF-kappaB luciferase reporter cells | inhibition, % at 12.5 µM | actives 0.69% (n = 350,000); in the data active = inhibition above about 41%;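 note: 0% = neutral control wells and 100% = reference inhibitor control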
PAX8 inh HTS: inhibitors of PAX8-driven TPO luciferase reporter, primary screen, RMG-I cells, single concentration; SteadyGlo, 24 h; inhibition, % at 12.6 µM; actives 1.2% (n = 360,000); AID 652154, 2013;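 active = mean replicate inhibition at least 60% with every replicate also reaching 60%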;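 note: luciferase light reporting Pax8 driven TPO promoter activity; plate controls were median of neutral control wells for no effect and mitoxantrone controls for full effect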
MITF TRPM1 inh: inhibitors of MITF-dependent TRPM1 promoter reporter, primary screen, cell-based, SK-MEL-5, single point, luciferase | SK-MEL-5 TRPM1 promoter luciferase, 24 h | inhibition, % at 12.5 µM | actives 0.83% (n = 330,000) | AID 488899, 2010;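 active = mean inhibition across replicates of 60% or more, whatever share of single replicates reaches that level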
LGR2 antag: inhibitors of bursicon-induced LGR2 CRE-luciferase signal, primary screen, cell-based, HEK293, CRE-luciferase reporter, bursicon stimulation | Drosophila bursicon receptor LGR2 (rickets) | bursicon-stimulated, 4 h | inhibition, % at 9.99 µM | actives 0.35% (n = 380,000);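 active = drop in luminescence signal, shown as inhibition above about 50% in the replicate tests, limit read from the data, passing the limit was not always enough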;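 note: agonist challenge used bursicon conditioned medium at about half maximal strength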
EWS-Fli inh: EWS/Fli-driven NR0B1 reporter inhibitors, primary screen, A673 cells, NR0B1 luciferase, luminescence, MLPCN library. AID 651661, 2012. inhibition, % at 12.6 µM. actives 0.67% (n = 350,000). viability-normalised;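 active = mean inhibition of at least 50% after viability correction, with every replicate also passing that limit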;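 note: firefly luciferase signal divided by Alamar Blue viability fluorescence both relative to DMSO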
Shn3 3UTR inh: reduction of Shn3 3'UTR firefly luciferase signal, primary screen, Schnurri-3 inhibitor project, cell-based, Clone20 osteoblasts, set 2; Clone20 osteoblast Shn3 3'UTR firefly luciferase, 24 h; inhibition, % at 12.5 µM; actives 0.52% (n = 360,000); AID 588674, 2011;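 active = mean inhibition of at least 75% with every replicate also reaching 75%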;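 note: 0% = median of neutral control wells and 100% = pilot-screen positive control compound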
DNA binding: DNA binders by acridine orange displacement, dose response, counter-screen for EWS/Fli inhibitor project, biochemical, fluorescence polarization, cherry-pick. shares compounds with EWS-Fli inh. salmon sperm DNA acridine orange fluorescence polarization. AC35, µM (highest dose often 68 µM), without a hit: at the top dose activity change, negative = DNA binding. actives 2% (n = 640). AID 720586, 2013;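 active = fitted curve reaches a 35% signal fall AC35 below twice the sample's top valid tested dose, actives reach about 48 µM in these data; inactive = the rest, including activity in the rising direction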;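 note: lower polarization ratio signals compound binding to DNA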
An asterisk follows results filed as active; ? = inconclusive; / = no result given; ! = a repeat was not active.

SMILES	EBV LMP1 NFkB	PAX8 inh HTS	MITF TRPM1 inh	LGR2 antag	EWS-Fli inh	Shn3 3UTR inh	DNA binding
Cc1noc(C)c1S(=O)(=O)N(C)C[C@@H]1Oc2c(NC(=O)C3CC3)cccc2C(=O)N([C@@H](C)CO)C[C@@H]1C	/	-12	/	5	-10	/	/
CCc1ccc(/C=C2\SC(=S)N(CCCC(=O)NC3=NCCS3)C2=O)cc1	46*	13	/	1	77*	49	1%
COc1cccc(S(=O)(=O)N(C)C[C@H]2OCc3cnnn3CCCC(=O)N([C@@H](C)CO)C[C@H]2C)c1	5	-17	/	13	60*!	15	-12%
O=C(C[C@H]1CC[C@H](NC(=O)CN2CCOCC2)[C@H](CO)O1)NC1CCCCC1	/	-16	/	35	0	/	/
CC(C)NC(=O)N(C)C[C@@H]1Oc2cc(C#Cc3ccc(F)cc3)ccc2S(=O)(=O)N([C@H](C)CO)C[C@H]1C	/	/	/	18	56*	/	-9%
c1ccc(Nc2nnc(-c3ccc4c(c3)OCO4)o2)cc1	/	48	/	92*	79*	/	3%
CN(C)c1ccc(/C=C(\C#N)c2ccccc2)cc1	5	/	-23	/	/	32	/
COC(=O)[C@]12CCCCC=C1N(Cc1ccco1)C(=O)[C@H](CC(=O)N1CCSCC1)C2	/	17	/	3	4	/	/
N#Cc1cccc(-c2ccc(C3[C@@H]4CN(S(=O)(=O)c5ccccc5)C[C@H]3N4)cc2)c1 (some centres not stated)	/	21	/	26	-10	/	/
C[C@H]1CN([C@@H](C)CO)C(=O)c2cc(N(C)C)ccc2O[C@H]1CN(C)Cc1ccc(C(=O)Nc2ccccc2N)cc1	/	3	/	10	61*	/	-8%
C[C@H]1CN([C@@H](C)CO)S(=O)(=O)c2ccc(C#CC(C)(C)O)cc2O[C@@H]1CN(C)Cc1ccc(-c2ccccc2)cc1	/	/	/	54*	68*	/	4%
OCc1ccc(O)c2ncccc12	-14	/	?	/	/	82	/
COc1ccc(S(=O)(=O)N(C)C[C@@H]2OCCCC[C@H](C)Oc3ccc(NS(=O)(=O)c4c(C)noc4C)cc3C(=O)N([C@H](C)CO)C[C@H]2C)cc1	/	14	/	-5	-5	/	/
COc1ccc(CCCNC(=O)C2Cc3c(-c4ccc5c(c4)OCO5)ccnc3O2)cc1 (configuration not stated)	/	28	/	-3	53*	-3	-2%
Cc1ccc(S(=O)(=O)N(C)C[C@H]2Oc3ccc(NC(=O)Nc4ccc5c(c4)OCO5)cc3CC(=O)N([C@@H](C)CO)C[C@H]2C)cc1	/	3	/	11	3	/	/
COC(=O)c1c(C)[nH]c(/C=N/Nc2ccccc2)c1C	-12	-33	-97	/	54*	-33	-17%
CCC(=O)N[C@H]1C=C[C@H](CC(=O)NCc2ccc(OC)cc2)O[C@H]1CO	/	3	/	-19	7	/	/
C[C@@H]1CN([C@H](C)CO)C(=O)Cc2cc(NC(=O)CCCCCC(=O)Nc3ccccc3N)ccc2O[C@@H]1CN(C)CC1CCCCC1	/	-1	/	-7	61*	/	2%
CC(C)c1ccccc1NC(=O)COC(=O)CCN1C(=O)/C(=C\C=C\c2ccccc2)SC1=S	10	26	63*	-3	62*	35	-10%
C[C@@H]1CN([C@@H](C)CO)C(=O)c2cccc(NC(=O)Nc3cccc4ccccc34)c2O[C@@H]1CN(C)Cc1ccc(C(=O)Nc2ccccc2N)cc1	/	40	/	2	54*	/	2%
COc1ccccc1-c1cn(CC[C@@H]2CC[C@H](NC(=O)C3CCCC3)[C@@H](CO)O2)nn1	/	/	/	2	-6	/	/

Screens deposited in PubChem by Broad Institute.
